V-ATPase pHluor – yeast V-ATPase proton transport regulation by pHLuorin | response, % at 10 µM | S. cerevisiae, pHLuorin cytosolic pH fluorescence | 0.37% of 350,000 active; in the data active means response mostly above about 7.3%, no sharp cut-off; inactive means mostly below about 5.4%; further: actives read high
GC-B act – GC-B (human) receptor activation | P20594 | HEK293-GC-B cells, CNP EC30, cGMP TR-FRET; 0% at EC30 CNP, 100% saturating CNP | activation, % at 10 µM | 0.11% of 370,000 active | AID 1920062;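 active means activation at 10 µM reaching about 35% in either raw or pattern-adjusted values, limit read from the data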
Target sequence (P20594 whole entry, looked up): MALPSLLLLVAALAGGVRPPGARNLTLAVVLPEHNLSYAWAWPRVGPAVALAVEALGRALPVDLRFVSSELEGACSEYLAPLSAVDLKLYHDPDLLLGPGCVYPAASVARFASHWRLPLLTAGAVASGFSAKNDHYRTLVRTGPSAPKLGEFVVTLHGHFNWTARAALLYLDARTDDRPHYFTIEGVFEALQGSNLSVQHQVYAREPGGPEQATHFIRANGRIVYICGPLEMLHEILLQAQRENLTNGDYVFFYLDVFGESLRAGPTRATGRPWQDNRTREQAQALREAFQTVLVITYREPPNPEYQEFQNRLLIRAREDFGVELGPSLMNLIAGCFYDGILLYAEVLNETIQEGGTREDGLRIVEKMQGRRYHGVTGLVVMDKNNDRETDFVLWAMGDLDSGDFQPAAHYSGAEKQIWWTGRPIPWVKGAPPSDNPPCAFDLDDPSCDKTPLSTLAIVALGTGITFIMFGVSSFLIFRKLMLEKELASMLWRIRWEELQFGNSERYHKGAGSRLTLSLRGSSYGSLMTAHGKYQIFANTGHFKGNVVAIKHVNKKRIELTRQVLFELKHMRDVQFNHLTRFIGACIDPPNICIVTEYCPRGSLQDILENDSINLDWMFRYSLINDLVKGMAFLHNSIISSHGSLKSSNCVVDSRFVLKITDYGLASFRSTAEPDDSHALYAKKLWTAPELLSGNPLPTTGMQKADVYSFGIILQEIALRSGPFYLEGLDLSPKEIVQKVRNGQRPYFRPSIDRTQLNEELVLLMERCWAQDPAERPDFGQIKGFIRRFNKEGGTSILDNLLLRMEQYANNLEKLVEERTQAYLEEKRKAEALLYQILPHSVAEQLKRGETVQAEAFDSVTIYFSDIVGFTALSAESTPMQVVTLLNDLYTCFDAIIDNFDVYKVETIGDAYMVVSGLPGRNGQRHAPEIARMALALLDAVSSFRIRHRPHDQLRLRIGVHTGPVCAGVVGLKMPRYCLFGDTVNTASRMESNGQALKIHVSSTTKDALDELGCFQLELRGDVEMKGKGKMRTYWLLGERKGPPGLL
Rev-erbA mod – modulates human Rev-erb alpha binding to DNA. P20393. Rev-erbα–FITC-DNA binding, fluorescence polarization, 90 min. activity, % at 10 µM. 0.79% of 370,000 active;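 active means activity above about 14%, limit read from the data; passing the limit was not always enough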
NPR1 activator – GC-A (human) enzyme activation; 0.14% of 370,000 active; AID 1671463; HEK293 GC-A cells, cGMP TR-FRET, EC30 ANP; 0% at EC30 ANP, 100% saturating ANP; activation, % at 10 µM; in the data active means activation above about 40%
PG9 Ab binder – PG9 antibody binding by small molecule | TR-FRET gp120-PG9 antibody binding | inhibition, % at 6.7 µM | 0.43% of 360,000 active | AID 624416; in the data active means inhibition above about 8.5%
PG9 binder conf – PG9 antibody binding, confirmed; 90% of 1,500 active; inhibition, % at 6.7 µM; shares compounds with PG9 Ab binder; AID 651571; TR-FRET PG9 antibody binding, biochemical; in the data active means inhibition above about 9%
PGV04 counter – PGV04 control antibody binding, counter-screen; 95% of 1,500 active; TR-FRET PGV04 antibody-gp120 binding, biochemical; inhibition, % at 6.7 µM; shares compounds with PG9 Ab binder; AID 651604; in the data active means inhibition above about 9.5%
NR1D1 mod conf – confirmation of modulators of human Rev-erb alpha DNA binding; activation, % at 25 µM; AID 1259319; shares compounds with Rev-erbA mod; Rev-erb alpha FITC-DNA binding, fluorescence polarization, 90 min; 61% of 3,000 active;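 active means activation at or above a set limit, or at least 3 SD above the negative control mean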
RORg counter – RORgamma DNA-binding activity, dose-response counter-screen; shares compounds with Rev-erbA mod; purified RORgamma protein-FITC-DNA binding, fluorescence polarization; IC50, µM; 8% of 910 active; AID 1259320;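 active means Compounds whose fitted half-maximal concentration for disrupting protein-DNA binding is below 10 micromolar; the record names Rev-erb in its text, so the target is in doubt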
Numbers stand for hits; - = inactive; . = no result shown. Only some compounds are listed: those with a hit (about 1.6% of all), similar ones and a draw of the others.

SMILES	V-ATPase pHluor	GC-B act	Rev-erbA mod	NPR1 activator	PG9 Ab binder	PG9 binder conf	PGV04 counter	NR1D1 mod conf	RORg counter
Cc1ccc(NC(=O)OC2CCC23CCCCC3)cc1 (stereo unspecified)	.	-	-	-	.	.	.	.	.
O=C(CSc1ncnc2c1oc1ccccc12)NCc1ccc(F)cc1	-	-	395	-	51	25	74	434	-
Cc1ccccc1N(C(=O)c1snc(C(N)=O)c1N)C(C(=O)NCc1ccccc1)c1ccc(O)cc1 (stereo unspecified)	-	-	19	-	30	31	45	-	.
COc1ccc(NC(=O)CSc2nnc(-c3cccs3)n2-c2ccccc2)cc1	-	-	25	-	22	33	57	21	.
COc1cc(OC)cc(-c2c(Sc3ccccc3)c3cc(-c4ccc5c(c4)OCCO5)ccc3n2C)c1	.	-	23	-	45	55	73	21	.
COC(=O)[C@H](CC1(c2cn(S(=O)(=O)CC[Si](C)(C)C)c3ccccc23)C(=O)Nc2ccccc21)NC(=O)OC(C)(C)C (stereo partly specified)	.	-	-	-	.	.	.	.	.
Cc1ccc(CNc2nc3cc(-c4ccccc4)sc3c(=O)n2C)c(C)c1	.	-	-	-	-	.	.	.	.
CCn1c2ccccc2c2cc(NC(=O)COC(=O)c3ccccc3F)ccc21	-	-	25	-	28	33	56	23	.
COc1ccc2cc(CN(CC3CCCO3)S(=O)(=O)c3ccccc3)c(=O)[nH]c2c1 (stereo unspecified)	-	-	-	-	-	.	.	.	.
CC(=O)Nc1sc2c(c1-c1nc3ccccc3s1)CCOC2	.	-	-	-	.	.	.	.	.
CCC(=O)c1cn(CC(=O)Nc2cc(C)ccc2C)c2ccccc12	-	-	32	-	19	16	22	21	.
COc1cccc(/C=C2\C(=O)N(c3cccc(C)c3)C(=O)c3ccccc32)c1	-	-	-	-	-	.	.	.	.
CC(C)C(=O)Nc1cccc(C(=O)OCC(=O)c2ccc(Cl)cc2Cl)c1	-	-	19	59	53	40	58	-	.
CNC(=S)N/N=C/c1cn(Cc2c(F)cccc2Cl)c2ccccc12	-	-	-	-	-	.	.	.	.
O=C(CSc1ncnc2c1oc1ccccc12)c1cccs1	-	-	73	-	29	30	52	66	-
O=C(NC1CCCCN(Cc2cccc(Cl)c2)C1=O)c1cccc(C(F)(F)F)c1 (stereo unspecified)	.	-	-	-	.	.	.	.	.
CCC(CO)Oc1cc(NCc2ccccc2)c2ncn(C(C)C)c2c1 (stereo unspecified)	-	-	-	-	-	.	.	.	.
CC1CCCN(C(=O)CN2C(=O)C(C)Oc3ccccc32)C1 (stereo unspecified)	-	-	-	-	-	.	.	.	.
NCCCn1c(C(=O)c2cc(Cl)c(N)c(Cl)c2)c2ccc(C(F)(F)F)cc2[n+]1[O-]	-	-	-	-	-	.	.	.	.
COC(=O)c1ccc(C2C(C(=O)c3cc4ccccc4o3)=C(O)C(=O)N2CCN2CCOCC2)cc1 (stereo unspecified)	-	-	-	-	-	.	.	.	.
COc1ccc2cc(C#N)c(SCC(=O)N3CC(=O)Nc4ccccc43)nc2c1	-	.	.	.	.	.	.	.	.
COc1cc(NC(=O)c2ccc(-c3ccc(Br)cc3)o2)ccc1NC(=O)C(C)C	-	-	37	-	22	41	30	-	.
O=C(CCOc1ccccc1)Nc1nnc(-c2ccc3c(c2)OCCO3)o1	-	-	-	-	-	.	.	.	.
Cc1ccc(-n2nnnc2SCC(=O)c2ccc3c(c2)NC(=O)CO3)c(C)c1	-	-	25	-	13	11	30	24	.
COc1cc(C(=O)Nc2cc(Cl)ccc2-n2cncn2)ccc1OC(F)F	-	-	31	-	10	23	38	-	.
SMILES	V-ATPase pHluor	GC-B act	Rev-erbA mod	NPR1 activator	PG9 Ab binder	PG9 binder conf	PGV04 counter	NR1D1 mod conf	RORg counter
COP(=O)(O)C(C)NC(=O)OCc1ccccc1 (stereo unspecified)	.	-	-	-	.	.	.	.	.
CSc1nnc2c3ccccc3n(CCc3ccccc3)c2n1	-	-	-	-	-	.	.	.	.
COc1ccc(-n2c(SC/C=C/c3ccccc3)nnc2-c2cccs2)cc1	.	-	-	-	.	.	.	.	.
CCOc1ccc(C(=O)OCC(=O)Nc2cc(C)on2)cc1OCC	-	-	58	-	22	-	16	31	.
N#Cc1c(-c2ccccc2)cc(-c2ccccc2)nc1Br	-	-	29	-	8.7	14	17	-	.
CC(=O)[C@@]1(O)CCC2C3C[C@H](C)C4=CC(=O)C=CC4(C)[C@@]3(F)[C@@H](O)C[C@@]21C (stereo partly specified)	.	.	-	.	.	.	.	.	.
CCc1cc2cc(C(=O)Nc3ccc(F)cc3)sc2s1	-	-	78	-	46	53	60	63	-
Cc1ccccc1NC(=O)c1sc(NC(=O)COc2ccccc2)c(C#N)c1C	-	-	74	-	34	37	53	58	-
CCCOC(=O)c1ccc(Oc2c(-c3ccc(OCC)cc3O)n[nH]c2C)cc1	-	-	-	-	-	.	.	.	.
O=c1sc(N2CCN(c3ccc(F)cc3)CC2)nc2ccsc12	-	-	146	-	23	57	83	96	-
Cc1cc(-c2sccc2Br)nc(-n2cccc2)n1	-	-	50	-	11	23	32	27	.
CCN(CC)C(=O)c1ccc2c(=O)n(Cc3ccc4c(c3)OCO4)c(=S)[nH]c2c1	-	-	29	-	24	-	-	-	.
COCCN=C1S/C(=C\c2cc(C)n(-c3ccc(F)cc3F)c2C)C(=O)N1C	.	-	-	-	.	.	.	.	.
N#Cc1nc(-c2ccc(OCc3ccccc3)cc2)oc1N1CCC(C(N)=O)CC1	-	-	41	-	9.5	9.1	16	-	.
Cc1cccc(NC(=O)CSc2ncnc3c2oc2ccccc23)c1	-	-	601	-	66	-	47	631	1
COc1cc(C(=O)NC2CCCCN(Cc3ccc(Cl)cc3)C2=O)cc(OC)c1OC (stereo unspecified)	.	-	-	-	.	.	.	.	.
CCN1CCCCC(NC(=O)c2ccccc2)C1=O (stereo unspecified)	.	-	-	-	.	.	.	.	.
CCOc1ccccc1-c1nc(-c2cc3ccc(C)cc3[nH]c2=O)no1	-	-	66	-	18	13	27	44	.
Cc1ccc(-c2nnc(NCc3nc4ccccc4[nH]3)c3ccccc23)cc1S(=O)(=O)N(C)C	-	-	76	-	11	21	34	53	-
